Screens deposited in PubChem by National Center for Advancing Translational Sciences (NCATS).
D1 PAM = human D1 dopamine receptor positive modulation; P21728; HEK293 TREx D1 cells, calcium flux, dopamine EC20 potentiation; potentiation, % at 10 µM; actives 0.036% (n = 360,000); AID 504651; in the data active = potentiation above about 30%; also: 0% is about no effect
Target sequence (P21728 whole entry, looked up): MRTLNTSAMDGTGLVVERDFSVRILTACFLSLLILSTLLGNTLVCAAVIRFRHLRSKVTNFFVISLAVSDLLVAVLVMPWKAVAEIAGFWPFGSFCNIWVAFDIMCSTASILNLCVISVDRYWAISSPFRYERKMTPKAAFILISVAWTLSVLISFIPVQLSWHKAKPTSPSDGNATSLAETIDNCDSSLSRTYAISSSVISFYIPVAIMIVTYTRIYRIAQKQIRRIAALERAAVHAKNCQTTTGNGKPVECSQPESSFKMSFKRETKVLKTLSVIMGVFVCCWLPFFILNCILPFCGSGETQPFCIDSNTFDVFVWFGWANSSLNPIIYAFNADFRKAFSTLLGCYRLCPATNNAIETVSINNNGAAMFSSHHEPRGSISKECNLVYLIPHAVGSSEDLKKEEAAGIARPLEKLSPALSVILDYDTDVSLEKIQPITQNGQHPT
D1 antagonist = antagonists of human D1 dopamine receptor; P21728; HEK293 TREx D1 cells, calcium flux, dopamine EC80; stronger effect = lower value; activity change, negative = inhibition, % at 10 µM; actives 3.2% (n = 360,000); in the data active = activity change below about -30%; also: % is scaled to controls: 0 for no effect and ±100 for the full control effect
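After overnight tetracycline induction at 30 C, force-coupled D1 HEK293 cells took up a no-wash calcium dye at room temperature. Compounds were added and monitored 180 s, and the response to EC80 dopamine was then recorded.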
D3 antag = blocks the human D3 dopamine receptor; max response, negative = inhibition, %; AID 652054; D3R cells, DiscoveRx beta-arrestin luminescence, antagonist mode; stronger effect = lower value; P35462; actives 2.5% (n = 360,000); in the data active = max response below about -50%; inconclusive = no clear call, values can overlap the other calls; also: % is scaled to controls: 0 for no effect and ±100 for the full control effect
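Cells expressing the human receptor were seeded at 1500 cells/well, incubated overnight at 37 degrees C in 5% CO2, then exposed to library compounds with dopamine controls for 90 minutes at 37 degrees C before luminescent detection.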
D3 ag = agonists of human D3 dopamine receptor; max activation, %; D3R DiscoveRx beta-arrestin cells, luminescence, 90 min; actives 0.58% (n = 410,000); AID 652048; in the data active = max activation above about 30%; also: 0% is about no effect
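Agonist-mode cell screen: cells plated at 1500/well and incubated overnight at 37 °C, then exposed to library compounds for 90 min at 37 °C. Detection reagent was added for 30–60 min at room temperature, and luminescence was read.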
D1 agonist = human D1 receptor agonism | HEK293 T-REx D1 cells, calcium flux, agonist mode | activation, % at 2 µM | actives 1% (n = 360,000); in the data active = activation above about 30%; also: 0% is about no effect
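Inducible HEK293 T-REx D1 cells, force-coupled to calcium signalling, were plated at 4000 cells/well with tetracycline and held overnight at 30 C. After no-wash calcium dye loading, compound-evoked calcium rise over 180 s flagged agonists.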
* = called active by the depositor; ? = inconclusive; . = no result given; ! = not active in a repeat. Rows were chosen to be rich in hits. Some 6% of all compounds tested hit in one or more screens of this group.

SMILES	D1 PAM	D1 antagonist	D3 antag	D3 ag	D1 agonist
CS/C(N)=N/N=C/c1ccc2c(c1)OCO2	-0.2	-2.4	12.4	4.1	2.8
CN(C)S(=O)(=O)c1cc(NC(=O)Cn2ccsc2=N)ccc1Cl	-3.1	-30.2*	-9.4	-0.5	0.8
NC(=O)CSc1nnc(Cc2csc(Nc3ccccc3)n2)n1Cc1ccccc1	-4.0	10.6	-6.8	-9.1	0.6
COc1ccccc1/C=C/C(=O)/C=C/c1ccccc1O	-5.1	-34.1*	-27.2	-5.3	3.6
COc1cc(C(=O)NCCOc2ccccc2)cc(OC)c1OC	-3.6	8.4	-7.2	-9.2	1.1
Cc1cccc(C(=O)Nc2nnc(S(=O)(=O)N(C)c3ccccc3C)s2)c1	-0.3	1.4	.	-28.4	2.9
Cc1ccc(CN2C3CCCC2CC(NC(=O)c2ccc(C)cc2)C3)cc1 (stereo unspecified)	-6.9	-67.9*	-109.3*	-9.8	0.9
CN(C)c1ccc(C=C2SC(=S)NC2=O)cc1	.	.	-10.1	-4.3	.
Cc1nnc(SCC(=O)NC2CCCCC2)n1N	.	.	20.3	4.0	.
CCOc1ccc(C(=O)NCc2ccc3c(c2)CCN3C(=O)c2ccc(C)cc2)cc1OCC	-5.6	-66.1*	.	-25.5	4.6
C[C@H]1CN([C@@H](C)CO)C(=O)c2c(c3ccccc3n2C)-c2ccccc2CO[C@H]1CN(C)Cc1cccc(F)c1	.	.	4.1	0.8	.
CC1=C(C#N)C(NC(=O)c2cccc(Cl)c2)(C(F)(F)F)C(=O)N1 (stereo unspecified)	-0.1	-30.6*!	30.5	8.2	-0.4
COc1ccccc1NC(=O)CN1CCC(n2nnc3cc(F)ccc32)CC1	-8.6	-46.2*	?	-5.7	0.6
COc1ccc2c(=O)cc(CO)oc2c1	.	.	0.0	37.7*	.
C[C@H](CO)N1C[C@H](C)[C@@H](CN(C)S(=O)(=O)c2cn(C)cn2)Oc2ncc(Br)cc2C1=O	.	.	10.3	9.4	.
CCCCCc1ccc(OCCCC[n+]2ccccc2)c(CCCCC)c1	-0.2	-24.3	-9.8	-0.3	96.5*
Cc1ccc2c(CC(=O)N(Cc3ccc(Cl)cc3)Cc3ccco3)coc2c1	-1.3	-22.2	.	-7.2	32.9*
Cc1ccc(CO)cc1Nc1ncnc2onc(-c3ccc(F)cc3)c12	0.9	7.1	.	8.2	-0.3
O=C(OCC(O)CO)c1ccccc1Nc1ccnc2cc(Cl)ccc12 (stereo unspecified)	-5.3	-17.1	48.6	46.0*!	5.2
OCC[C@H]1C[C@@H](O)[C@H](O)[C@]2(Cc3ccccc3CCO2)O1	-3.9	4.6	-9.3	31.2*	0.8
O=[N+]([O-])c1ccccc1NCCOc1ccccc1	-2.2	-44.2*	0.0	-16.5	1.2
CCNC(=O)C1CCCN(C(=O)c2ccc(OC)c(OC)c2)CC1 (stereo unspecified)	.	.	19.8	79.3*	.
COc1ccc(C(=O)CN2CCN(S(=O)(=O)c3ccc(C(C)C)cc3)CC2)cc1	-4.8	-28.9	.	-13.6	-1.1
C[C@@H]1CN([C@H](C)CO)S(=O)(=O)c2ccc(C#Cc3ccccc3F)cc2O[C@@H]1CN(C)C(=O)Cc1ccccc1	.	.	18.4	-5.4	.
CCCN(C(=O)Cn1nc(Cc2ccncc2)c2ccccc2c1=O)c1ccccc1C	3.8	0.3	.	-0.9	-0.4
SMILES	D1 PAM	D1 antagonist	D3 antag	D3 ag	D1 agonist
CC(=O)c1ccc(C(=O)Nc2nnc(-c3ccc(Cl)cc3)o2)cc1	-8.8	-31.9*	-6.0	-0.4	-0.3
Cc1ccccc1C(=O)N1CCN(c2ccccn2)CC1	0.1	6.8	15.3	-0.4	2.9
Nc1ccc2c3c(cccc13)-c1ccccc1-2	.	.	17.0	30.0*	.
Cc1csc2nc(COC(=O)c3ccccc3NC(=O)c3cccc(Br)c3)cc(=O)n12	1.8	-52.6*	.	14.5	-0.5
COc1ccc(NC(=O)N(C)[C@H]2C[C@H]3c4[nH]c5ccccc5c4CCN3C(=O)[C@H]2CO)cc1	.	.	-10.2	-8.9	.
Cc1cc(C)cc(NC(=O)COC(=O)c2ccc(CN3CCCC3=O)cc2)c1	6.9	-5.0	-14.6	0.5	2.3
CC(=O)N1CCc2c(sc3c2c(=O)n(-c2cc(Cl)ccc2C)c(=O)n3Cc2ccccc2F)C1	-3.0	7.4	.	-18.1	2.2
O=[N+]([O-])c1cc(S(=O)(=O)C(F)(F)F)ccc1N1CCN(c2ccccc2)CC1	-1.1	7.2	-53.7*	-20.3	1.7
CC1CC(C)CN(CC(O)COCc2ccccc2F)C1 (stereo unspecified)	1.4	1.7	-13.2	-7.8	0.2
CC(=O)N1CCC(N(C(=O)Nc2ccc(C)c(C)c2)C2CCCC2)CC1	-6.0	6.5	33.8	4.6	1.1
COc1ccc(-c2noc(CN(C(=O)c3cccs3)C(C)C)n2)cc1	-1.3	-3.5	-18.8	7.7	36.9*
COc1cccc(C2C3(C#N)C(N)=NC(OC)(OC)C23C#N)c1 (stereo unspecified)	6.0	-1.6	18.5	3.5	0.8
CCn1c(O)c(C2=c3ccccc3=NC2=O)c2cc(Br)ccc21	-7.2	-10.0	-80.3*	-6.8	1.5
COc1ccccc1-c1noc2c1C(=O)N(Cc1cn(-c3ccccc3OC)nn1)CC2	.	.	-12.0	-2.2	.
CCOC(=O)c1ccc(N2C(=O)c3n[nH]c(C)c3C2c2ccc(OC)c(OC)c2)cc1 (stereo unspecified)	-7.7	-36.7*	-8.0	0.5	1.3
COc1ccc(N2CCN(CCNC(=O)c3ccc4nc5ccccc5c(=O)n4c3)CC2)cc1	2.1	11.3	13.4	2.8	-1.2
CCCc1nc2oc3ccccc3c(=O)c2c(=O)n1-c1ccc(C)cc1	1.2	6.3	22.9	-7.4	36.6*
N#C/C(=C\c1cc(Cl)c(OCc2ccc(Cl)cc2)c(Cl)c1)C(N)=O	-14.2	-43.4*	.	.	7.2
c1ccc(CN2CCN(c3nc(-c4ccccc4)nc(-n4ccnc4)n3)CC2)cc1	-0.7	7.2	-63.0*	-39.0	5.3
C=CCn1c(SCC)nc(O)cc1=O	5.7	8.3	10.4	10.7	20.3
COc1ccc(/C=N/N2CCN(Cc3ccc(C)cc3)CC2)cc1Br	8.3	-14.0	-91.7*	-8.3	-0.4
Cc1cccc(OCc2nnc(SCC(=O)Nc3cccc(C(=O)N4CCOCC4)c3)n2C)c1C	-2.1	-41.7*	6.4	-11.0	1.8
Cc1ccc2c(c1)c1c(c(=O)n(-c3ccccc3C)c(=O)n1CC(=O)c1ccc(Cl)cc1)n2C	-1.9	-32.4*	.	8.2	3.7
N[C@@H](Cc1ccc(O)cc1)c1nnc([C@H](CO)NC(=O)C2CCNCC2)o1	-3.0	-11.7	5.2	33.0*	-2.7
CCCCC1Cc2[nH]c(=S)[nH]c(=O)c2C(c2ccc(Cl)cc2)O1 (stereo unspecified)	.	.	6.6	7.8	.
CN(C(=O)COC(=O)c1ccc(-c2ccc(O)cc2)cc1)C1CCS(=O)(=O)C1 (stereo unspecified)	-3.8	-46.1*	0.4	-8.9	3.6
COc1ccc(C2NC(=O)C(C#N)=C(S)N2c2cccc(C)c2)cc1OC (stereo unspecified)	-3.9	-61.4*	0.9	3.6	1.1
O=[N+]([O-])c1cc2cccnc2c2ncccc12	1.8	-1.0	-12.3	-6.6	-0.2
